We go through nine compounds from PubChem BioAssay.

The nature of assay [1]: Wnt pathway potentiators raising nuclear beta-catenin – imaging, WNT3A-conditioned medium, mouse C2C12, NPC library, primary screen (AID 1117326). Further: reference of the scale not given here. The conditions noted are these: stronger effect = higher value.
A short description of assay [2]: stimulators of insulin release from INS-1E, primary screen, cell-based, 5 mM glucose, NPC library (AID 1117329;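 active means compound raises insulin release from rat beta cells at 5 mM glucose, no numeric limit stated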; further: reference of the scale not given here). As to conditions: rat INS-1E insulin secretion, at 10 µM, stronger effect = higher value.
Assay [3] can be described thus: growth inhibition of GSK3B-pretreated HCT116 cells – cell-based, CellTiter-Glo, 0.2 to 20 µM (AID 1117336;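 active means compounds lowering colon cancer cell viability after pretreatment blocking the GSK3B kinase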). The conditions noted are these: HCT116 viability after GSK3B inhibitor, at 20 µM, stronger effect = higher value.
Assay [4] can be described thus: inhibition of endothelial tube formation, primary screen, imaging, VEGF stimulated, CD31 staining, tube area, NPC library (AID 1117340;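 active means compound that reduces growth-factor-driven endothelial tube area in a mixed cell culture, no cutoff stated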). As to conditions: VEGF-stimulated ADSC/ECFC co-culture, at 10 µM, stronger effect = higher value.
A short description of assay [5]: GLP1 release stimulators, primary, NCI-H716, NPC library (AID 1117341;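 active means compound raises GLP1 secretion from the human gut endocrine cells, with no numeric limit stated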; further: reference of the scale not given here). The conditions noted are these: NCI-H716 cells, at 10 µM, stronger effect = higher value.
Assay [6] in a line: HCT116 colon cancer cell growth inhibition, primary screen, CellTiter-Glo luminescence, NPC library (AID 1117342;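 active means compounds that lower survival of HCT116 colon cancer cells in the luminescence readout, no numeric limit stated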). The conditions noted are these: at 20 µM (top of the series). On the technique in general: In ATP-based viability assays light output follows the ATP content of the culture.
Assay [7] is described as follows: reduced SW480 viability measured with CellTiter-Glo, NPC library, primary (AID 1117343;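 active means compounds that lower viability of the colon cancer cells in the luminescence readout, with no numeric limit stated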). As to conditions: CellTiter-Glo luminescence; at 20 µM (top of the series).
The nature of assay [8]: NPC library primary testing for decreased DLD-1 cell viability via CellTiter-Glo (AID 1117346;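 active means compounds that lower survival of DLD-1 colon cancer cells in the luminescence readout, no cutoff given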). As to conditions: DLD-1 viability, CellTiter-Glo luminescence; at 20 µM (top of the series).

Activity calls are given as the source filed them. Unless noted, no stated cut-off is given here; in the data, active means nuclear beta-catenin stimulation mostly above about 4.2% (no sharp cut-off); inactive means mostly below about 10%.

As for `CC(C)NC(=O)c1ccc(C=O)cc1`, the nuclear beta-catenin stimulation in assay [1] (at 10 µM) is 0% (inactive); in assay [1] (stimulation, at 2 µM) it was -0.8%. In addition, the insulin secretion stimulation in assay [2] was -0.75% (inactive). Besides, the viability decrease in assay [3] is 18.8% (inactive). Also, the tube area decrease in assay [4] is -7.2% (inactive). The GLP1 secretion stimulation in assay [5] was 2.1% (inactive). In addition, the inhibition of viability in assay [6] is -5.1% (inactive). Further, the viability decrease (inhibition) is -15.1% (inactive) in assay [7] and -5.8% (inactive) in assay [8].
`CCCN(CCc1cccs1)[C@H]1CCc2c(O)cccc2C1`: the nuclear beta-catenin stimulation in assay [1] (at 10 µM) is 0.6% (inactive); in assay [1] (stimulation, at 2 µM) it was -2.2%. The insulin secretion stimulation in assay [2] is 8.95% (inactive). Also, in assay [3], the viability decrease is 48.4% (inactive). In assay [4], the tube area decrease was 0.6% (inactive). Moreover, the GLP1 secretion stimulation in assay [5] is 2.4% (inactive). The inhibition of viability in assay [6] is 65.2% (active). The viability decrease (inhibition) in assay [7] is 30.3% (inactive); in assay [8] it was 9.7% (inactive).
On to `COC(=O)c1ccccc1C(=O)c1ccc(OCCN2CCCCC2)cc1`, for which the nuclear beta-catenin stimulation in assay [1] (at 10 µM) was 0.4% (inactive); in assay [1] (stimulation, at 2 µM) it was 0.7%. The insulin secretion stimulation in assay [2] was 0.95% (inactive). Further, the viability decrease in assay [3] is 26.9% (inactive). Besides, in assay [4], the tube area decrease was -5.8% (inactive). In addition, the GLP1 secretion stimulation in assay [5] is 3.5% (inactive). Moreover, the inhibition of viability in assay [6] was 39.7% (inactive). The viability decrease (inhibition) in assay [7] was 15.8% (inactive); in assay [8], 39.7% (inactive).
Take `CC[C@@H]([C@H](C)O)n1ncn(-c2ccc(N3CCN(c4ccc(OC[C@@H]5CO[C@@](Cn6cncn6)(c6ccc(F)cc6F)C5)cc4)CC3)cc2)c1=O`: the nuclear beta-catenin stimulation in assay [1] (at 10 µM) was 51.6% (active); in assay [1] (stimulation, at 2 µM) it was 8.2%. Further, the insulin secretion stimulation in assay [2] is 1.4% (inactive). In addition, the viability decrease in assay [3] was 11.8% (inactive). The tube area decrease in assay [4] is 97.9% (active). In assay [5], the GLP1 secretion stimulation was 4.8% (inactive). The inhibition of viability in assay [6] was 77.7% (active). Moreover, the viability decrease (inhibition) in assay [7] is 83.8% (active); in assay [8], 24.1% (inactive).
As for `CN1C(CSCC(F)(F)F)Nc2cc(Cl)c(S(N)(=O)=O)cc2S1(=O)=O` (stereo unspecified), the nuclear beta-catenin stimulation in assay [1] (at 10 µM) is -0.4% (inactive); in assay [1] (stimulation, at 2 µM), -1.1%. Besides, the insulin secretion stimulation in assay [2] is 6.7% (inactive). In addition, the viability decrease in assay [3] is -2.8% (inactive). Further, the tube area decrease in assay [4] was -10.7% (inactive). The GLP1 secretion stimulation in assay [5] is 1.3% (inactive). Further, the inhibition of viability in assay [6] is 30.1% (inactive). For the same compound, the figures for the viability decrease (inhibition) in assay [7] and in assay [8] were -4.4% (inactive) and -7.1% (inactive), respectively.
Consider `O=C(O)Cc1cn(-c2ccccc2)nc1-c1ccc(Cl)cc1`, for which the nuclear beta-catenin stimulation in assay [1] (at 10 µM) is 8.7% (inactive); in assay [1] (stimulation, at 2 µM) it was 1.2%. The insulin secretion stimulation in assay [2] was 0.6% (inactive). Moreover, in assay [3], the viability decrease was 20.4% (inactive). Besides, in assay [4], the tube area decrease is -3.1% (inactive). Also, the GLP1 secretion stimulation in assay [5] was -0.7% (inactive). The inhibition of viability in assay [6] is 16.8% (inactive). In addition, the viability decrease (inhibition) in assay [7] was 16.1% (active); in assay [8], 7.8% (inactive).
`C=Cc1ccccc1`: the nuclear beta-catenin stimulation in assay [1] (at 10 µM) is -2.1% (inactive); in assay [1] (stimulation, at 2 µM) it was -0.8%. Moreover, the insulin secretion stimulation in assay [2] is 3.5% (inactive). The viability decrease in assay [3] is -5% (inactive). For the same compound, the tube area decrease in assay [4] was -9.4% (inactive). For the same compound, the GLP1 secretion stimulation in assay [5] was -1.4% (inactive). Also, in assay [6], the inhibition of viability was 6.9% (inactive). Also, the viability decrease (inhibition) in assay [7] is 0.4% (inactive); in assay [8] it was 1.7% (inactive).
Regarding `CCCc1ncc(C(=O)O)s1`, the nuclear beta-catenin stimulation was -1.1% (inactive) in assay [1] (at 10 µM) and -1.2% in assay [1] (stimulation, at 2 µM). Moreover, in assay [2], the insulin secretion stimulation is 4.2% (inactive). Further, the viability decrease in assay [3] was -8.2% (inactive). The tube area decrease in assay [4] is 9.7% (inactive). The GLP1 secretion stimulation in assay [5] was -5.4% (inactive). The inhibition of viability in assay [6] was 5.1% (inactive). Moreover, the viability decrease (inhibition) in assay [7] is 2.1% (inactive); in assay [8] it was -6.8% (inactive).
Consider `O=C1CCC(C(=O)O)N1` (stereo unspecified), for which the nuclear beta-catenin stimulation in assay [1] (at 10 µM) is -1.2% (inactive); in assay [1] (stimulation, at 2 µM), 2.3%. In assay [2], the insulin secretion stimulation is 2.6% (inactive). Also, the viability decrease in assay [3] is -7.5% (inactive). Moreover, the tube area decrease in assay [4] is 6.4% (inactive). Moreover, the GLP1 secretion stimulation in assay [5] was -3.6% (inactive). In assay [6], the inhibition of viability was 2.4% (inactive). For the same compound, the viability decrease (inhibition) was -1.5% (inactive) in assay [7] and -4% (inactive) in assay [8].
